Bioassay records as filed in PubChem.
UHRF1 binding: human UHRF1 methylated DNA binding inhibitors. Q96T88. UHRF1 binding to methylated oligo, TR-FRET. inhibition, % at 4.4 µM. actives 0.75% (n = 370,000). AID 687016; in the data active means inhibition above about 21%;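 further: UHRF1 SRA domain binding a hemimethylated CpG hairpin DNA probe; 0% = median of test compound wells and 100% = reference inhibitor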
LEDGF integ inh: blocks HIV-1 LEDGF/p75-dependent DNA integration. actives 0.64% (n = 370,000). inhibition, % at 3.7 µM. TR-FRET IN-LEDGF/p75 DNA integration, Eu/Cy5;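 active means inhibition above the screen-wide mean plus 3 SD, cut at about 13% in these data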;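 further: signal is the Cy5 over europium emission ratio at 671 and 618 nm; 0% = plate median of compound wells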
PLC-gamma1 inh: inhibitors of human phospholipase C gamma1; P19174; purified PLC-gamma1, fluorogenic substrate, fluorescence; inhibition, % at 12.2 µM; actives 0.84% (n = 370,000); AID 720700; in the data active means inhibition above about 9.5%
PLCb3 inh: inhibitors of human phospholipase C beta3 | Q01970 | actives 0.18% (n = 370,000) | inhibition, % at 12.2 µM | AID 720704 | Purified PLC-beta3, fluorogenic substrate, fluorescence;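 further: 0% = median of compound wells on plate and 100% = full blocker control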
Target sequence (Q01970 whole entry, looked up): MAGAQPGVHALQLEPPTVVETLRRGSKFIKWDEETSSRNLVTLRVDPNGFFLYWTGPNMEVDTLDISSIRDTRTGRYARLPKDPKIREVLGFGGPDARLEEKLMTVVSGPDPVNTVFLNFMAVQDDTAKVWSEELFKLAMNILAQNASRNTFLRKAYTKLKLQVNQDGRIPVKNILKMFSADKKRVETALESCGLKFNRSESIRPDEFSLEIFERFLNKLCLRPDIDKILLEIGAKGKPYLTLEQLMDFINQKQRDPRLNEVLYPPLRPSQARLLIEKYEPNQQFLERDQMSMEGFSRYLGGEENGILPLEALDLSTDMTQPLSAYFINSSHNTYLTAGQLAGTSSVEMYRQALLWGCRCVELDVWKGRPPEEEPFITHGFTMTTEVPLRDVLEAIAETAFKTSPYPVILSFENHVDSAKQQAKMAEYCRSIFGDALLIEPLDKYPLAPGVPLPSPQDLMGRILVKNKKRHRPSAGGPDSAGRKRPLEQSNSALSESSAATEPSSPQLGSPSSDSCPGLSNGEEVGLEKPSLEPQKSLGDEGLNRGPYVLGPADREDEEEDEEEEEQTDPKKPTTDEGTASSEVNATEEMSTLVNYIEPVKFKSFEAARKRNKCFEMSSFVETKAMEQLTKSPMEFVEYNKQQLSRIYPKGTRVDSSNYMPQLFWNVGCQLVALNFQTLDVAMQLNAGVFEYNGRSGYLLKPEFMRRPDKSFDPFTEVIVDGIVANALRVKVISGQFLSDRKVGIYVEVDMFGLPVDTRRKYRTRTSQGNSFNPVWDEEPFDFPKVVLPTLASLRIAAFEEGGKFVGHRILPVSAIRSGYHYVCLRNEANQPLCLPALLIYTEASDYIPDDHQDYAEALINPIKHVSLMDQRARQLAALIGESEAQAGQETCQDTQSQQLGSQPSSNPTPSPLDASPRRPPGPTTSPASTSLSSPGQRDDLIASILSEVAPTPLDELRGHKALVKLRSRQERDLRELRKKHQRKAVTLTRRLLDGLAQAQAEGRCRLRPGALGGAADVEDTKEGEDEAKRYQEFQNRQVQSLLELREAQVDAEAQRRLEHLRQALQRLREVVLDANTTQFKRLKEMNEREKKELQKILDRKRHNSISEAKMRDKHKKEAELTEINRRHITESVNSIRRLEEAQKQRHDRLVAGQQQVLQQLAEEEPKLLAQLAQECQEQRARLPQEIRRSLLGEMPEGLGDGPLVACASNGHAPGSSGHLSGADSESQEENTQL
MBD2 DNA inh: MBD2-methylated oligo binding inhibition; Q9UBB5; TR-FRET, MBD2 binding to methylated oligonucleotide; inhibition, % at 4.4 µM; actives 0.31% (n = 370,000); AID 686964; in the data active means inhibition above about 13%
PLCgamma1 ctr: PLC-gamma1 inhibition, counter-screen for PLC-beta3 hits. inhibition, % at 12.3 µM. actives 3.1% (n = 3,300). purified PLC-gamma1, fluorogenic substrate, fluorescence. shares compounds with PLC-gamma1 inh; in the data active means inhibition above about 9.5%
PLCb3 confirm: confirmation of human PLC-beta3 inhibitors | shares compounds with PLC-gamma1 inh | purified PLC-beta3, fluorogenic substrate fluorescence | inhibition, % at 12.3 µM | actives 1% (n = 3,300) | AID 743261
* hit, by the source's call. A selection: hits, their analogues and other compounds. The true share with any hit is near 2.3%. Unless noted, no stated cut-off is given here; in the data, active means inhibition above about 11%; inactive means the rest.

CCn1c(=S)sc2c(=O)n(CC(=O)Nc3cccc(Cl)c3)c(C)nc21 was read as UHRF1 binding -1.2, LEDGF integ inh 0.5, PLC-gamma1 inh 10.3*, PLCb3 inh -0.7, MBD2 DNA inh 0.2, PLCgamma1 ctr 8.5 and PLCb3 confirm 10.9*.
`COc1ccc2c(c1)CCCN2C(=O)C1CCCN(S(=O)(=O)c2ccc(C)c(C)c2)C1` (centres undefined) gave UHRF1 binding 2.2, LEDGF integ inh -1.6, PLC-gamma1 inh 1.1, PLCb3 inh 1.4 and MBD2 DNA inh 2.6.
Fc1ccc(CSc2ncnc3c2oc2ccccc23)cc1 was read as UHRF1 binding 8.1, LEDGF integ inh 3.2, PLC-gamma1 inh 10.4*, PLCb3 inh 4.0, MBD2 DNA inh 3.8, PLCgamma1 ctr -5.8 and PLCb3 confirm -5.4.
Screening O=C(OCc1cc(=O)n2c(n1)sc1ccccc12)c1ccc(O)cc1O returned UHRF1 binding 2.5, LEDGF integ inh 5.3, PLC-gamma1 inh -1.4, PLCb3 inh -6.5 and MBD2 DNA inh 6.4.
`COc1ccccc1CNC(=O)CCc1ccccc1` gave UHRF1 binding 1.1, LEDGF integ inh 10.0, PLC-gamma1 inh 10.3*, PLCb3 inh -0.5, MBD2 DNA inh -0.5, PLCgamma1 ctr 3.8 and PLCb3 confirm 0.4.
`C=CCC[C@@H](Cc1ccc(F)cc1)C(=O)OC[C@@H](NC(=O)[C@@H](CC=C)CC(=O)N(CCO)Cc1ccccc1)c1ccccc1` gave UHRF1 binding 0.8, LEDGF integ inh -0.5, PLC-gamma1 inh 14.3*, PLCb3 inh 6.9, MBD2 DNA inh -0.1, PLCgamma1 ctr -6.9 and PLCb3 confirm -4.5.
For Brc1ccc(Nc2nc(-c3cccnc3)cs2)cc1 the results were UHRF1 binding 1.9, LEDGF integ inh -0.5, PLC-gamma1 inh 0.0, PLCb3 inh -6.2 and MBD2 DNA inh 3.0.
For Cc1cccc(NC(=O)Cn2c(O)c(N=NC(=O)c3ccccc3O)c3ccccc32)c1 the results were UHRF1 binding 5.6, LEDGF integ inh 2.1, PLC-gamma1 inh 10.7*, PLCb3 inh 2.1, MBD2 DNA inh 1.5, PLCgamma1 ctr 8.0 and PLCb3 confirm -1.3.
COc1ccc([N+](=O)[O-])cc1NC(=S)NC(NC(=O)C(c1ccccc1)c1ccccc1)C(Cl)(Cl)Cl (centres undefined) was read as UHRF1 binding 4.4, LEDGF integ inh -3.5, PLC-gamma1 inh 11.6*, PLCb3 inh 8.4, MBD2 DNA inh -2.7, PLCgamma1 ctr -3.6 and PLCb3 confirm -1.3.
`CC(C)Oc1ccc(CN2CCC2(C)C(=O)Nc2ccc3c(c2)OCO3)cc1` (centres undefined) gave UHRF1 binding 0.7, LEDGF integ inh 5.4, PLC-gamma1 inh 12.4*, PLCb3 inh 8.2, MBD2 DNA inh 1.6, PLCgamma1 ctr -0.9 and PLCb3 confirm 4.8.
Screening CCOC(=O)C1=C(C)N(CCCC(=O)O)C(=O)NC1c1ccccc1OS(=O)(=O)c1ccc([N+](=O)[O-])cc1 (centres undefined) returned UHRF1 binding 3.4, LEDGF integ inh 1.3, PLC-gamma1 inh 12.4*, PLCb3 inh 7.5, MBD2 DNA inh -6.6, PLCgamma1 ctr 7.0 and PLCb3 confirm 0.5.
Screening CCNC(=O)C1(C)CCN1CCS(=O)(=O)c1ccc(C)cc1 (centres undefined) returned UHRF1 binding 3.5, LEDGF integ inh 5.3, PLC-gamma1 inh 2.3, PLCb3 inh 12.6*, MBD2 DNA inh 2.6, PLCgamma1 ctr -5.9 and PLCb3 confirm -0.9.
CCCCN1CC(=O)N2[C@H](C[C@@]3(n4ccc5ccccc54)c4ccccc4N(S(=O)(=O)c4ccccc4)[C@@H]23)C1=O was read as UHRF1 binding 1.5, LEDGF integ inh -3.1, PLC-gamma1 inh -1.5, PLCb3 inh -3.1 and MBD2 DNA inh 4.1.
`N/C(=N\NS(=O)(=O)c1ccc(Cl)cc1)c1ccccn1` gave UHRF1 binding 0.6, LEDGF integ inh 4.1, PLC-gamma1 inh 10.3*, PLCb3 inh 3.4, MBD2 DNA inh -1.2, PLCgamma1 ctr -3.2 and PLCb3 confirm -2.8.
O=S(=O)(CC1NCc2cc(F)ccc21)NCCc1ccccc1 (centres undefined) was read as UHRF1 binding -1.5, LEDGF integ inh 6.0, PLC-gamma1 inh -6.7, PLCb3 inh -11.1 and MBD2 DNA inh 4.1.
`Cc1cccc(NC(=O)C2C3C=CC(C4CC34)C2C(=O)O)c1` (centres undefined) gave UHRF1 binding 2.5, LEDGF integ inh -0.9, PLC-gamma1 inh 7.3, PLCb3 inh 6.0 and MBD2 DNA inh 2.8.
